Assay results from paper PMC7862700, “An all-to-all approach to the identification of sequence-specific readers for epigenetic DNA modifications on cytosine”.

Experiments:
Test in all cases: DAPPL (digital affinity profiling via proximity ligation, sequencing); 10 mM Tris-HCl pH 7.5, 50 mM NaCl, 1 mM DTT, 4% glycerol, room temperature, 30 min; GST-TFs on glutathione beads, 16-mer random dsDNA library, 0.1% formaldehyde crosslink after washing; high values mean tight binding
Conditions in all cases: protein: recombinant; tags: N-terminal GST; dsDNA, one strand shown
ELK1 = target: T1, ELK1 (Homo sapiens, UniProt P19419 1-428)
T1 sequence: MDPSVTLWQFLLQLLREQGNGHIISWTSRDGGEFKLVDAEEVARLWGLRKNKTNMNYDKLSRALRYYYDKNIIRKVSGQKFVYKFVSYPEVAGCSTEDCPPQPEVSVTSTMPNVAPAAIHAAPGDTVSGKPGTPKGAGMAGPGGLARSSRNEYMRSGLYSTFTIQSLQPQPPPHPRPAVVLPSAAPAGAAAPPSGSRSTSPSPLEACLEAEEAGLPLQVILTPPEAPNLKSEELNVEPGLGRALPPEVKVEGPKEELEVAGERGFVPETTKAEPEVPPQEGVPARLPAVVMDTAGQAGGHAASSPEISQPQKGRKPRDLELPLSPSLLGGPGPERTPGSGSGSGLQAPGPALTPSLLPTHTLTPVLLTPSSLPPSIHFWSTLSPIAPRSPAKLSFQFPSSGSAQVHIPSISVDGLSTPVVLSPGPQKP
Summary of the method: (§1)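 GST fusions of human transcription factors were expressed in yeast and captured with glutathione beads. Once given DNA barcodes and pooled alongside a tag-only sample, they were incubated for 30 min at room temperature with 200 nmole of a random double-stranded 16-mer DNA library in Tris/NaCl/DTT/glycerol buffer, then washed, crosslinked (0.1% formaldehyde), proximity-ligated, PCR-amplified and sequenced on an Illumina NextSeq500. The binding signal of each hexamer is its read frequency for a factor divided by its frequency for the tag-only sample.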

GABPA = target: T2, GABPA (Homo sapiens, UniProt Q06546 1-454)
T2 sequence: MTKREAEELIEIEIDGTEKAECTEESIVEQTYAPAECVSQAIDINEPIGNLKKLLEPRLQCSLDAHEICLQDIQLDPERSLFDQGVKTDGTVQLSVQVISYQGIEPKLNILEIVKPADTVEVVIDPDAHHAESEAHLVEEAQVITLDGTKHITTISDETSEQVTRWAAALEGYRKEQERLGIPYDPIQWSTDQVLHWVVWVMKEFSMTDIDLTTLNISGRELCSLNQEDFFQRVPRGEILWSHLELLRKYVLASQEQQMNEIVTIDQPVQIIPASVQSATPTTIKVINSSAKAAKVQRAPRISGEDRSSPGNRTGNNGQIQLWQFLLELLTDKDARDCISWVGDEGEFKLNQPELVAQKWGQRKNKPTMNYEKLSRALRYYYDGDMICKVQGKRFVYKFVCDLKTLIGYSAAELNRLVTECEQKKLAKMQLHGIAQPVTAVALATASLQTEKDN
Summary of the method: as §1

ERG = target: T3, ERG (Homo sapiens, UniProt P11308 1-479)
T3 sequence: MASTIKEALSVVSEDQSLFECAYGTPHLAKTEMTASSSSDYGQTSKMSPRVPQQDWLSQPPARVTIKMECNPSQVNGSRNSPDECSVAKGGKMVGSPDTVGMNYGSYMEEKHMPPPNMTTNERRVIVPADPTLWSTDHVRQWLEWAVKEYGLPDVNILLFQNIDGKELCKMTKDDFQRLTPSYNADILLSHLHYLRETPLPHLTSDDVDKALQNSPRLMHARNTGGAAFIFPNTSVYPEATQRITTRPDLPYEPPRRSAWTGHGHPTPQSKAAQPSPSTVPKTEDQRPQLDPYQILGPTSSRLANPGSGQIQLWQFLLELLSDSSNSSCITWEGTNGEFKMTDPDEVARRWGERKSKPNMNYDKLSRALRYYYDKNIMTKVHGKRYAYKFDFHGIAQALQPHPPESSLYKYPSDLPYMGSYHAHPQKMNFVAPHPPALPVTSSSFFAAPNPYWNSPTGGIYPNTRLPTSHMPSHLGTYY
Summary of the method: as §1

ELF1 = ELF1 (Homo sapiens, UniProt P32519 1-619)
ELF1, sequence (P32519 whole entry): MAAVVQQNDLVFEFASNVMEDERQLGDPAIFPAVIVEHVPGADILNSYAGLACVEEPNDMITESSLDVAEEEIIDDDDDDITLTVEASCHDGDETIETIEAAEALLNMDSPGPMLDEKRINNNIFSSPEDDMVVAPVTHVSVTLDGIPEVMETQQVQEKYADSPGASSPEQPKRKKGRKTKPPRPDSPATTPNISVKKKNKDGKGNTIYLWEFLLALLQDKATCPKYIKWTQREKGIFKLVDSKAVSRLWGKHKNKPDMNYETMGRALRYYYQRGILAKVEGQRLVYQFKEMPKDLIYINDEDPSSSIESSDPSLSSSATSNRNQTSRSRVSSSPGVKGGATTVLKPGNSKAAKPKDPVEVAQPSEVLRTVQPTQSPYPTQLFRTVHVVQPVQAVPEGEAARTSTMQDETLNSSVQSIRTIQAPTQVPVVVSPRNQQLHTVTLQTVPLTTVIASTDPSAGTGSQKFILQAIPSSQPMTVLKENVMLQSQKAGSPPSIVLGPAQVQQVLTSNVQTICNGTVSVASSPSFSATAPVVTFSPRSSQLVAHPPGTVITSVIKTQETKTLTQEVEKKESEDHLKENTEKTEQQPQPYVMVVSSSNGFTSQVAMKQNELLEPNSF
Summary of the method: as §1

ELK3 = target: T4, ELK3 (Homo sapiens, UniProt P41970 1-407)
T4 sequence: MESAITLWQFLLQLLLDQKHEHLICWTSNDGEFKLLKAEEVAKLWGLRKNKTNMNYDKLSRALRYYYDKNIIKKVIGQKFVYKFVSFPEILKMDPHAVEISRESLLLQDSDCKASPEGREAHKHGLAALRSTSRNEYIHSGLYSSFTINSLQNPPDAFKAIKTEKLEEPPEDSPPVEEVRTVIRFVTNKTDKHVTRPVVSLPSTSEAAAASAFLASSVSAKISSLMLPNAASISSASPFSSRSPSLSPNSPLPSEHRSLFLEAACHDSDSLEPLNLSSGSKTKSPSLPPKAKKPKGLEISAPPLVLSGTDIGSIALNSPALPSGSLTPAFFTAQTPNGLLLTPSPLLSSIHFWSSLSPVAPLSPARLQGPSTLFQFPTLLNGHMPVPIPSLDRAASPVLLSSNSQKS
Summary of the method: as §1

ETV5 = ETV5 (Homo sapiens, UniProt P41161 1-510)
ETV5, sequence (P41161 whole entry): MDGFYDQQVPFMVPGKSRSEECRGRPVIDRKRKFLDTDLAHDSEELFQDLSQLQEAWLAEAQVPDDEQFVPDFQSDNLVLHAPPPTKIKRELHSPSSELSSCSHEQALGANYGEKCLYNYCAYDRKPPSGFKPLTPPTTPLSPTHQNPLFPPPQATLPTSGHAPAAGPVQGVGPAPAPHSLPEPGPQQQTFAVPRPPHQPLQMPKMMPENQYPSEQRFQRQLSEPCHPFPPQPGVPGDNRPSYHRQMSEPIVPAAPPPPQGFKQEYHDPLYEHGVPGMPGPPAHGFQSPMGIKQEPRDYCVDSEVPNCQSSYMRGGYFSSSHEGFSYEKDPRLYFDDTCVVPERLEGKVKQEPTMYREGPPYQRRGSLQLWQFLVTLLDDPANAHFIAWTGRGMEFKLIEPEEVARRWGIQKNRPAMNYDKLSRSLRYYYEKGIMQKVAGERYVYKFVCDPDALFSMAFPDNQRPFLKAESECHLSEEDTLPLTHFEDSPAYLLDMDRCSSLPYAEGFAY
Summary of the method: as §1

SPIC = target: T5, SPIC (Homo sapiens, UniProt Q8N5J4 1-248)
T5 sequence: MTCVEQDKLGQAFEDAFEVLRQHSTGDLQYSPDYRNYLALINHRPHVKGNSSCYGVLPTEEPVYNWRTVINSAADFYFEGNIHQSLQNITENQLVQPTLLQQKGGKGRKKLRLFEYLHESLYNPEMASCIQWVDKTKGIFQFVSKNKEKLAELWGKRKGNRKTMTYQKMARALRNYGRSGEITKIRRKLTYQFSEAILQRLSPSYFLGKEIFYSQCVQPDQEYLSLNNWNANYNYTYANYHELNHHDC
Summary of the method: as §1

ELF4 = ELF4 (Homo sapiens, UniProt Q99607 1-663)
ELF4, sequence (Q99607 whole entry): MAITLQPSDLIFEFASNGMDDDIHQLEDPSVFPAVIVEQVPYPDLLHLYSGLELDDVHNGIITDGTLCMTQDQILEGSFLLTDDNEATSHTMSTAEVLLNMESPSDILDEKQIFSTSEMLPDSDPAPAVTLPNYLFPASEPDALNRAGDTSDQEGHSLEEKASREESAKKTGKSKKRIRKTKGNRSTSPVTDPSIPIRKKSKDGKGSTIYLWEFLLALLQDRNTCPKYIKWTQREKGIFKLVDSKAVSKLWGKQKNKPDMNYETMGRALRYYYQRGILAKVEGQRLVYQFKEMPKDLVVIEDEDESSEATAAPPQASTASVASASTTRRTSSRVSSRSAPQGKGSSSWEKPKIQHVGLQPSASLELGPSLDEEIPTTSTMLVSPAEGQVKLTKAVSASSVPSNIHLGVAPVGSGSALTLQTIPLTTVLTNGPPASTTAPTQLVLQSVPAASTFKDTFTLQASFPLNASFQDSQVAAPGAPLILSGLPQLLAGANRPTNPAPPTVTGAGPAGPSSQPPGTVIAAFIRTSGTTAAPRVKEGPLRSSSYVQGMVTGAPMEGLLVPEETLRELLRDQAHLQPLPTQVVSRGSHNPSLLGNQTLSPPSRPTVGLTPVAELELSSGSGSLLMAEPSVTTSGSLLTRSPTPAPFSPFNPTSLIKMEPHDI
Summary of the method: as §1

ELK4 = target: T6, ELK4 (Homo sapiens, UniProt P28324-2 1-405)
T6 sequence: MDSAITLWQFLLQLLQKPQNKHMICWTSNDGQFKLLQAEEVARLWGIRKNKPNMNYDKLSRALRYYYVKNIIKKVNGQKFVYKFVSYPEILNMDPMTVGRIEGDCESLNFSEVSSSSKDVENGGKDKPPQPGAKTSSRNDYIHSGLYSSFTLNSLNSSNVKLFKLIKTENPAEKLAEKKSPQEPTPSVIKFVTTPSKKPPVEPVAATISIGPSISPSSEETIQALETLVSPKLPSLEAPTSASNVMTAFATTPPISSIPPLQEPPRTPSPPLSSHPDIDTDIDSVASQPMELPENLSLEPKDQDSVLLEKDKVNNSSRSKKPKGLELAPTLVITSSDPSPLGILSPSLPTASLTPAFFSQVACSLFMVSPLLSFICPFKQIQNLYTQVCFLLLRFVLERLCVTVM
Summary of the method: as §1

ERF = target: T7, ERF (Homo sapiens, UniProt P50548 1-548)
T7 sequence: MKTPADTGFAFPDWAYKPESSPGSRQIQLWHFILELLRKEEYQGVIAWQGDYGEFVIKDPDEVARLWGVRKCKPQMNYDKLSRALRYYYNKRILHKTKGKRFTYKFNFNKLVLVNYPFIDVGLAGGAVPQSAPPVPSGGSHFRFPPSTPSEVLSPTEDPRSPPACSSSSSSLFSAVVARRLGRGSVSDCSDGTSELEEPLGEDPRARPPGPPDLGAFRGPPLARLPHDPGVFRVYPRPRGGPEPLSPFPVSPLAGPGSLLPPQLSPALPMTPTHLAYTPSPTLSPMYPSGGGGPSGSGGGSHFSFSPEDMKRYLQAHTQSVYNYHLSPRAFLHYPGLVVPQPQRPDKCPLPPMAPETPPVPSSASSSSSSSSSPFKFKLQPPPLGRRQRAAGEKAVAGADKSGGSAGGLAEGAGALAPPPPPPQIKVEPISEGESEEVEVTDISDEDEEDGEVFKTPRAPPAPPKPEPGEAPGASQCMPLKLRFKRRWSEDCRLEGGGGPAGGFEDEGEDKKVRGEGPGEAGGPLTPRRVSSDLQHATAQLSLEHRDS
Summary of the method: as §1

ETS2 = target: T8, ETS2 (Homo sapiens, UniProt P15036 1-469)
T8 sequence: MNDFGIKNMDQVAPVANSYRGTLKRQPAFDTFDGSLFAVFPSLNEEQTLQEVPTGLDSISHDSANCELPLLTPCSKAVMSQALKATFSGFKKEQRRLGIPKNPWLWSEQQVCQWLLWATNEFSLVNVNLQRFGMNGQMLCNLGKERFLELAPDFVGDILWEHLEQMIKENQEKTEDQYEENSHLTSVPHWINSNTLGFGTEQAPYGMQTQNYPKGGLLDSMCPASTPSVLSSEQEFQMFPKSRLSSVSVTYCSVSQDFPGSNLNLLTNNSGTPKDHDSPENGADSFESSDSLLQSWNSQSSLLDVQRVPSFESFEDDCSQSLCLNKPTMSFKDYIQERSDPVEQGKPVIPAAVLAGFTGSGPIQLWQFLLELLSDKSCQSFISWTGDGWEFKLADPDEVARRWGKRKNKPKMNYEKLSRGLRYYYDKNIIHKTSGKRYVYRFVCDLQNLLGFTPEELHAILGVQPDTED
Summary of the method: as §1

ETV6 = ETV6 (Homo sapiens, UniProt P41212 1-452)
ETV6, sequence (P41212 whole entry): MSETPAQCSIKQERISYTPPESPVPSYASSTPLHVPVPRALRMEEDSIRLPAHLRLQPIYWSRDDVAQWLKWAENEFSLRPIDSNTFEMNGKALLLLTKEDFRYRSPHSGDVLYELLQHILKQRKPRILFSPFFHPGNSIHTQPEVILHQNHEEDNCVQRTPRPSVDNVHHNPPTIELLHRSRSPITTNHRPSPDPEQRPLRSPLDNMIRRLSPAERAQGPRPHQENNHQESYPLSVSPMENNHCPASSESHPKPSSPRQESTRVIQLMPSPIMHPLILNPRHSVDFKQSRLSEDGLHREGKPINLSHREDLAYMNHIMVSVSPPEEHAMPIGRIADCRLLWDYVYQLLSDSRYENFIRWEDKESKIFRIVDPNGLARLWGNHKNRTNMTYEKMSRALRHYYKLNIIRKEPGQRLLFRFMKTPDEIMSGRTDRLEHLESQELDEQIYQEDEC
Summary of the method: as §1

EHF = target: T9, EHF (Homo sapiens, UniProt Q9NZC4 1-300)
T9 sequence: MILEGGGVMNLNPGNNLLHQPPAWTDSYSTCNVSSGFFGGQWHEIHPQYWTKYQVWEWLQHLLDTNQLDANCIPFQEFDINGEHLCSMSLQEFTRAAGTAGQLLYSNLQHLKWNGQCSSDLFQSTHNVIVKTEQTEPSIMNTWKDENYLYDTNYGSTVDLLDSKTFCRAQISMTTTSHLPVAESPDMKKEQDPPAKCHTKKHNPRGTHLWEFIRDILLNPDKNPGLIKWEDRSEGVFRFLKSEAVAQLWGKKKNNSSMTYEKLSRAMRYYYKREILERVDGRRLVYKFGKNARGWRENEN
Summary of the method: as §1

ELF3 = target: T10, ELF3 (Homo sapiens, UniProt P78545 1-371)
T10 sequence: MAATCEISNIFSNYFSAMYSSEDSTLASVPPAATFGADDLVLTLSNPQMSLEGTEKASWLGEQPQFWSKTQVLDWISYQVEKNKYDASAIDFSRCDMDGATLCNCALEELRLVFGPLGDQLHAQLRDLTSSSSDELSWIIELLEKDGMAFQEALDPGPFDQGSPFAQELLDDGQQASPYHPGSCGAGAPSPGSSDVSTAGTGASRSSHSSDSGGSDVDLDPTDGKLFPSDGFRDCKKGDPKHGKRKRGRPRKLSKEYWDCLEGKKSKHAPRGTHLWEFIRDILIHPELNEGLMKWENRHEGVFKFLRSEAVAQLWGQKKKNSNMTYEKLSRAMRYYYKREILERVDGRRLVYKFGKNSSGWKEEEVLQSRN
Summary of the method: as §1

ETV1 = ETV1 (Homo sapiens, UniProt P50549 1-477)
ETV1, sequence (P50549 whole entry): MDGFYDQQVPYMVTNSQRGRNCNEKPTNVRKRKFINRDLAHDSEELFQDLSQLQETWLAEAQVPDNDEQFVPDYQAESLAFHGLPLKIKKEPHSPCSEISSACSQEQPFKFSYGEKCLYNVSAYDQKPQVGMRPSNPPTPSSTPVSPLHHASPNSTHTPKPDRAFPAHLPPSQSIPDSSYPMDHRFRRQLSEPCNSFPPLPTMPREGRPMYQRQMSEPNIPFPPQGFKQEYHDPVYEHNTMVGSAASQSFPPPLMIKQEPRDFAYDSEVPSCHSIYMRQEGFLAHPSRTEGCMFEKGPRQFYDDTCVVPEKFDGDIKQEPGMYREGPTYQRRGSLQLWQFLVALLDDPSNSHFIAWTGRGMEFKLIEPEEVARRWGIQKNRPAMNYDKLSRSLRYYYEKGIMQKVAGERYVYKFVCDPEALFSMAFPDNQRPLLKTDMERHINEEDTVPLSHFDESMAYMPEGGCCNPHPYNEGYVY
Summary of the method: as §1

SPDEF = target: T11, SPDEF (Homo sapiens, UniProt O95238 1-335)
T11 sequence: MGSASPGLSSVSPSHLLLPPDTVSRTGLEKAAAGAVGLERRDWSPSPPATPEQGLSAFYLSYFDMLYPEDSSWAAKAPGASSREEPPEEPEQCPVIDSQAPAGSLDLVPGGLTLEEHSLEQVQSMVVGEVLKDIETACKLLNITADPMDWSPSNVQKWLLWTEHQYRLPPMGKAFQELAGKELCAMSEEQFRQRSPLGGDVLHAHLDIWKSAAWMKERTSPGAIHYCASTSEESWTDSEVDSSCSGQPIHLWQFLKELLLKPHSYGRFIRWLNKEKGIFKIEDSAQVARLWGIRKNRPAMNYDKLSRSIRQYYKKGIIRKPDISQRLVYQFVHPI
Summary of the method: as §1

Sequence | binding signal (ELK1) | binding signal (GABPA) | binding signal (ERG) | binding signal (ELF1) | binding signal (ELK3) | binding signal (ETV5) | binding signal (SPIC) | binding signal (ELF4) | binding signal (ELK4) | binding signal (ERF) | binding signal (ETS2) | binding signal (ETV6) | binding signal (EHF) | binding signal (ELF3) | binding signal (ETV1) | binding signal (SPDEF)
CGCCCA | 1.13 fold enrichment (6-mer frequency, TF over GST control) | 1.11 fold enrichment (6-mer frequency, TF over GST control) | 1.06 fold enrichment (6-mer frequency, TF over GST control) | 1.04 fold enrichment (6-mer frequency, TF over GST control) | 1.04 fold enrichment (6-mer frequency, TF over GST control) | 1.01 fold enrichment (6-mer frequency, TF over GST control) | 1.06 fold enrichment (6-mer frequency, TF over GST control) | 1.04 fold enrichment (6-mer frequency, TF over GST control) | 1.04 fold enrichment (6-mer frequency, TF over GST control) | 1.08 fold enrichment (6-mer frequency, TF over GST control) | 1.04 fold enrichment (6-mer frequency, TF over GST control) | 1.09 fold enrichment (6-mer frequency, TF over GST control) |  |  |  | 
AGCCAC | 1.04 fold enrichment (6-mer frequency, TF over GST control) | 1.01 fold enrichment (6-mer frequency, TF over GST control) |  |  | 1.11 fold enrichment (6-mer frequency, TF over GST control) | 1.01 fold enrichment (6-mer frequency, TF over GST control) | 1.03 fold enrichment (6-mer frequency, TF over GST control) |  | 1.03 fold enrichment (6-mer frequency, TF over GST control) | 1.01 fold enrichment (6-mer frequency, TF over GST control) | 1.05 fold enrichment (6-mer frequency, TF over GST control) |  | 1.05 fold enrichment (6-mer frequency, TF over GST control) | 1.06 fold enrichment (6-mer frequency, TF over GST control) | 1.04 fold enrichment (6-mer frequency, TF over GST control) | 1.05 fold enrichment (6-mer frequency, TF over GST control)
